Activity calls are given as the source filed them.
Tests used:
[1] = system: PRMT1 (protein arginine N-methyltransferase 1); experiment: PRMT1 binders on small-molecule microarrays, primary screen, biochemical, small-molecule microarray, 635 nm fluorescence (AID 1088); settings: small-molecule microarray binding, higher = more signal;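 note: binding of Prmt1 protein to compounds spotted on small-molecule microarray slides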
[2] = yeast growth modulation, basal conditions, primary screen, YJM789 clinical isolate, OD600, 24 h (AID 1089);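 note: growth of clinical yeast isolate S. cerevisiae YJM 789 seeded 1000 cells per well; test concentration not given here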; settings: S. cerevisiae YJM789 growth, higher = more signal, called active from +8 up or from −8 down
[3] = fission yeast growth modulation, primary screen, strain 972, OD600, 24 h, no modulator (AID 1090);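 note: basal condition with compound alone and no growth modifier present; test concentration not given here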; settings: S. pombe 972 growth, higher = more signal, called active from +8 up or from −8 down
[4] = S. cerevisiae growth modulation with rapamycin, primary screen, strain BY4716, OD600, 96 h (AID 1091); settings: higher = more signal, called active from +8 up or from −8 down; note: test concentration not given here
[5] = target: Torsin-1A-interacting protein 2 (Homo sapiens) (UniProt Q8NFQ8); experiment: LULL1 binders on small-molecule microarray, primary screen, cell lysate, human LULL1 lysate, 635/667 nm fluorescence (AID 1092); settings: hLULL1 lysate binding, 635 nm fluorescence, higher = more signal;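 note: probe is lysate of COS7 cells overexpressing human LULL1; score merges per-feature 667 nm fluorescence with signal-to-noise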
[6] = E. coli growth modulation, two-sided OD650, primary screen, E. coli filamentation project, strain DRC41, 24 h (AID 1093); settings: OD650, 24 h, higher = more signal, called active from +8 up or from −8 down;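 note: MC1000 strain lacking acrAB efflux and sulA so SOS filamentation is blocked; test concentration not given here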
[7] = small-molecule microarray binders of probe aLefty2, primary screen, biochemical, biotinylated probe, 635/667 nm fluorescence (AID 1094); settings: higher = more signal;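 note: score merges spot fluorescence near 667 nm with spot signal-to-noise ratio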
[8] = system: Noggin (protein binding on small-molecule microarray); experiment: Noggin binders on small-molecule microarray, primary screen, biochemical, 635/667 nm fluorescence (AID 1095); settings: 635 nm fluorescence, higher = more signal;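 note: score merges 667 nm feature fluorescence with signal to noise over triplicate slides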
[9] = target: Neurogenic locus notch homolog protein 3 (Homo sapiens) (UniProt Q9UM47); experiment: NOTCH3 binders on small-molecule microarray, primary screen, biochemical, 635/667 nm fluorescence (AID 1096); settings: NOTCH3 binding, 635 nm fluorescence, higher = more signal
[10] = small-molecule microarray binders of probe aEGFR, primary screen, biochemical, biotinylated probe, 635/667 nm fluorescence (AID 1097); settings: higher = more signal;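 note: probe is a biotinylated anti-EGFR antibody binding compounds printed on slides; score combines fluorescence near 667 nm and signal to noise of each spot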
[11] = system: Plasmodium falciparum Sir2 (PF13_0152, Sir2A); experiment: pfSir2 binders on small-molecule microarrays, primary screen, biochemical, small-molecule microarray, 635 nm fluorescence (AID 1098); settings: small-molecule microarray binding, fluorescence 635 nm; higher = more signal;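 note: score merges spot fluorescence intensity with its signal-to-noise ratio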
[12] = small-molecule microarray binders of probe aDKK1, primary screen, biochemical, biotinylated probe, 635/667 nm fluorescence (AID 1099); settings: higher = more signal;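 note: score merges 667nm spot fluorescence with signal to noise across triplicate slides; reference of the scale not given here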
[13] = small-molecule microarray binders of probe aCHRDL2, primary screen, biochemical, biotinylated probe, 635/667 nm fluorescence (AID 1100); settings: higher = more signal
[14] = splicing luciferase reporter signal modulators, primary screen, spliceosome inhibition project, cell-based, HEK293, splice +/- reporter (AID 1101); settings: luminescence, 24 h, higher = more signal, called active from +8 up or from −8 down;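 note: HEK293 cells carrying a splicing-competent luciferase reporter gene; test concentration not given here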
[15] = target: Fibroblast growth factor 10 (Homo sapiens) (UniProt O15520); experiment: FGF10 binders on small-molecule microarrays, primary screen, biochemical, small-molecule microarray, 635 nm fluorescence (AID 1102); settings: FGF10 binding, fluorescence 635 nm, higher = more signal
[16] = system: glycogen synthase kinase-3 (GSK3A per assay name; protocol says GSK3B); experiment: GSK3 binders on small-molecule microarrays, primary screen, biochemical, small-molecule microarray, 635 nm fluorescence, GSK3A (AID 1103); settings: small-molecule microarray binding, fluorescence 635 nm; higher = more signal; note: the record names both GSK3A and GSK3B
[17] = target: Epidermal growth factor receptor (Homo sapiens) (UniProt P00533); experiment: EGFR binders on small-molecule microarrays, primary screen, biochemical, small-molecule microarray, 635 nm fluorescence (AID 1104); settings: EGFR binding, higher = more signal;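 note: score merges 667 nm emission intensity with spot signal to noise over triplicate slides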
[18] = target: Follistatin-related protein 3 (Homo sapiens) (UniProt O95633); experiment: FSTL3 binders on small-molecule microarrays, primary screen, biochemical, small-molecule microarray, 635 nm fluorescence (AID 1105); settings: FSTL3 binding, higher = more signal;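 note: score merges emission near 667 nm and signal to noise per printed spot across three slides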
[19] = target: Dickkopf-related protein 1 (Homo sapiens) (UniProt O94907); experiment: DKK1 binders on small-molecule microarrays, primary screen, biochemical, small-molecule microarray, 635 nm fluorescence scan (AID 1106); settings: DKK1 binding, higher = more signal;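 note: score merges emission near 667 nm with signal to noise over three replicate slides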
[20] = system: Inhibin beta A chain (activin A); experiment: INHBA (activin A) binders on microarrays, primary screen, biochemical, small-molecule microarray, 635 nm fluorescence scan (AID 1107); settings: small-molecule microarray binding, higher = more signal;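 note: mouse activin A protein probed at 4.33 µg/mL on printed slides; score merges bound-protein fluorescence near 667 nm with spot signal-to-noise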

Chain of Epidermal growth factor receptor (Homo sapiens) (P00533 whole entry, looked up): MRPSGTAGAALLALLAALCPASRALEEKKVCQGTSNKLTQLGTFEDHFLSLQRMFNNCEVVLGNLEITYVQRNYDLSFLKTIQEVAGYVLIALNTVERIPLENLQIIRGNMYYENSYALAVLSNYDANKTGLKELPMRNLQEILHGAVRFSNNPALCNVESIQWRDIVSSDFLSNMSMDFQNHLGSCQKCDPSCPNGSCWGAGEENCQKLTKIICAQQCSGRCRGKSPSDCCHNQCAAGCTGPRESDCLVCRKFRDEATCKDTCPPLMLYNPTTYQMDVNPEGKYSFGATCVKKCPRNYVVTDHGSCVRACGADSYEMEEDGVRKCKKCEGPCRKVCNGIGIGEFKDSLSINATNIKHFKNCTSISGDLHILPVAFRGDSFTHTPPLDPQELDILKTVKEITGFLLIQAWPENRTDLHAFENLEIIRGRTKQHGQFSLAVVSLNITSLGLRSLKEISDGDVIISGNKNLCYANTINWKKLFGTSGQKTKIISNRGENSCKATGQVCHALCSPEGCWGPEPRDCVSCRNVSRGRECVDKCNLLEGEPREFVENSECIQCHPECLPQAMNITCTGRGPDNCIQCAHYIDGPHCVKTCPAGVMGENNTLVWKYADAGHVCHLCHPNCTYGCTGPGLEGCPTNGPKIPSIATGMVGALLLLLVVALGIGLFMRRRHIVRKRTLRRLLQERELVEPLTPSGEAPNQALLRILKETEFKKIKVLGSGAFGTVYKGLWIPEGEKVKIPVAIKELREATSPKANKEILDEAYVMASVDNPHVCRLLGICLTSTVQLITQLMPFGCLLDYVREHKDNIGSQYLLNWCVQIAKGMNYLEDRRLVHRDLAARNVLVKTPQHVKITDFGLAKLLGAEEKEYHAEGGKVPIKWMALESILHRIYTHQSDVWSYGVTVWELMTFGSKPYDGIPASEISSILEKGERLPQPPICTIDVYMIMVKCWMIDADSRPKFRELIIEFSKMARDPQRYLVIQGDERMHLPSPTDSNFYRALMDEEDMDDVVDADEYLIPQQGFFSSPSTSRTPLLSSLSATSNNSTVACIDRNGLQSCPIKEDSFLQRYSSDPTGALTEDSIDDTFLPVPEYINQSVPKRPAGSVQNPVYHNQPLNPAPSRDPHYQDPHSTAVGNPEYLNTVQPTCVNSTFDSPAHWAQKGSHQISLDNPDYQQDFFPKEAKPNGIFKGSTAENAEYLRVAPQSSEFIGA
Chain of Follistatin-related protein 3 (Homo sapiens) (O95633 whole entry, looked up): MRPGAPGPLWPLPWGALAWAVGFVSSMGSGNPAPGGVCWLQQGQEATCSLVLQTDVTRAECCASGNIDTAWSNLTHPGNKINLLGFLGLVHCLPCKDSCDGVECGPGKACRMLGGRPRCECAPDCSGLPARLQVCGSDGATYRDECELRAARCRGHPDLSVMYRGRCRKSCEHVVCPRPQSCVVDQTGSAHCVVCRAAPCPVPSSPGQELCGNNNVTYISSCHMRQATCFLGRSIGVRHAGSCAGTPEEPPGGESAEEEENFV
Chain of Fibroblast growth factor 10 (Homo sapiens) (O15520 whole entry, looked up): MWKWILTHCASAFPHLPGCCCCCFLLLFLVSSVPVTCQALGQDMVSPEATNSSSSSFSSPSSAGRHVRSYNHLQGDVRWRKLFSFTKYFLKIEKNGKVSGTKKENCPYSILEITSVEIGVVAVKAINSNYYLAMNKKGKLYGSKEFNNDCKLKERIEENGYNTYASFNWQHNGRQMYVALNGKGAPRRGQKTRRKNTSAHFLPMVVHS
Chain of Torsin-1A-interacting protein 2 (Homo sapiens) (Q8NFQ8 whole entry, looked up): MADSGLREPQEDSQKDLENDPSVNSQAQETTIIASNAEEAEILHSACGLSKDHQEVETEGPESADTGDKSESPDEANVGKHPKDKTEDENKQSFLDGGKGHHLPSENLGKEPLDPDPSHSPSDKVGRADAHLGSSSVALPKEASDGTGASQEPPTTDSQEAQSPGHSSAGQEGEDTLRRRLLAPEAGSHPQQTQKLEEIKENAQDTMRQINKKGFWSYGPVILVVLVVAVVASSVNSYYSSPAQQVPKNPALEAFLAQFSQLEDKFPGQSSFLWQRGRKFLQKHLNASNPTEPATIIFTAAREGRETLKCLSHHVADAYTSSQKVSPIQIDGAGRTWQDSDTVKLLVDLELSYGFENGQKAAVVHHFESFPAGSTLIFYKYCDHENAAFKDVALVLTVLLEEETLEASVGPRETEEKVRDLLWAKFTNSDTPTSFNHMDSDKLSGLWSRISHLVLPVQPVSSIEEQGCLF
Chain of Neurogenic locus notch homolog protein 3 (Homo sapiens) (Q9UM47 whole entry, looked up): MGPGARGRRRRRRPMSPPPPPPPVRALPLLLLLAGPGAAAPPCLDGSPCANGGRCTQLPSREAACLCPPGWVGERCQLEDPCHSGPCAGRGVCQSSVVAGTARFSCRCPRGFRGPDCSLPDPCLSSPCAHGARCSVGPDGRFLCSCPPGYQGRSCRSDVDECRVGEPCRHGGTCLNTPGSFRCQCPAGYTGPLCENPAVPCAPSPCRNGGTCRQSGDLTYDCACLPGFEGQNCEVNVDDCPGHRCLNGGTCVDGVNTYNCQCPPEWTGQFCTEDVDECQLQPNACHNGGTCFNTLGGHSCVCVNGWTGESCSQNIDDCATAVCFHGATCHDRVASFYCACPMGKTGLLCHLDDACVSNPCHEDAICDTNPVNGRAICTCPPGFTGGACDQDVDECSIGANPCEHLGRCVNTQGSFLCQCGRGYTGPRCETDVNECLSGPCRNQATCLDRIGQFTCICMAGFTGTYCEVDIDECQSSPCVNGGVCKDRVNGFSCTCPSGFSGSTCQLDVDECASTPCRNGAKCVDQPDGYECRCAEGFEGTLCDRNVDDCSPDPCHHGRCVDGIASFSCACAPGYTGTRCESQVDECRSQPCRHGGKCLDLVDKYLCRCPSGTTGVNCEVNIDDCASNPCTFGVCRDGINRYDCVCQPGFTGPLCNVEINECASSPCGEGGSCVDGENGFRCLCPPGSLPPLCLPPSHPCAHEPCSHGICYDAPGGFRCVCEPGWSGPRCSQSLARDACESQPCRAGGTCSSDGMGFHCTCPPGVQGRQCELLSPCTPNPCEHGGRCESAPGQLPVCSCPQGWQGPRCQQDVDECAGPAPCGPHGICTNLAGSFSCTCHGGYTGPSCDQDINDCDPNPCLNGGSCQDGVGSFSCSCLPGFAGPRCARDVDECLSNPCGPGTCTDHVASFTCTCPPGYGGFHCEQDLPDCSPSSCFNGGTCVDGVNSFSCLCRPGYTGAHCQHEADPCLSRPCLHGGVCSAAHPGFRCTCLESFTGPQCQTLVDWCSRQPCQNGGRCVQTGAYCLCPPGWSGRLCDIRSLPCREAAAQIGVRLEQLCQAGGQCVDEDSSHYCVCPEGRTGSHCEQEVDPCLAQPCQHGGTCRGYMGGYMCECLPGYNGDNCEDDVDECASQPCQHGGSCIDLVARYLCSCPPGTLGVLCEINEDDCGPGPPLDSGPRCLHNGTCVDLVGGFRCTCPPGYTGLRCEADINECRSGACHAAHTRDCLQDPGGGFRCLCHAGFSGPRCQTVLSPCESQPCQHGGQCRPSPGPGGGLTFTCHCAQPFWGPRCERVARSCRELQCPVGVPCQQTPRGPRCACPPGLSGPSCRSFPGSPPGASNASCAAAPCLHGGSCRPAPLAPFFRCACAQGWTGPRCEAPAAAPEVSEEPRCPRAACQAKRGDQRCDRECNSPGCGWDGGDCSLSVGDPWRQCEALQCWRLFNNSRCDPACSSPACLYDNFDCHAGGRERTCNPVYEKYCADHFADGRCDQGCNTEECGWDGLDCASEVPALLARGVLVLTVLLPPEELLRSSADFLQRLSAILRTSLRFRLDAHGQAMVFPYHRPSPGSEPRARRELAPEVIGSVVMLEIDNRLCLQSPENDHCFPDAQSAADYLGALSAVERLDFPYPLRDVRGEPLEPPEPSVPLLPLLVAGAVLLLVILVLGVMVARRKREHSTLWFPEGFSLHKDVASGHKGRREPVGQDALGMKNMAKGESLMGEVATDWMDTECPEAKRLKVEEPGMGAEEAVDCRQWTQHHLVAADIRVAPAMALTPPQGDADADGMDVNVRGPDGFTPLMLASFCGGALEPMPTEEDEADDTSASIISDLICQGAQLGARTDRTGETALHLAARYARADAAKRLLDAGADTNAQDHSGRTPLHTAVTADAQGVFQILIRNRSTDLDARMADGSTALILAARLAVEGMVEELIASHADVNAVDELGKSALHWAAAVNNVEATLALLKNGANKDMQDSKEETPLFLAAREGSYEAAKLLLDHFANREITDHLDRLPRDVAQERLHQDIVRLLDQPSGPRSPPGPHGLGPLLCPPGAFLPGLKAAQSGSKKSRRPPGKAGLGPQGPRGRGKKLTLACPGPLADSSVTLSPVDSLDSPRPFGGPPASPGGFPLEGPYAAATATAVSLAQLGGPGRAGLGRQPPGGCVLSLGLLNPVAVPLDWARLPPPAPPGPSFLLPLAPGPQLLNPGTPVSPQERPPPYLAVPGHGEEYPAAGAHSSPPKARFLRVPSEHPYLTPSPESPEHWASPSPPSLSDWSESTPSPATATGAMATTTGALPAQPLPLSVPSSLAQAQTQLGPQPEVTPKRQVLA
Chain of Dickkopf-related protein 1 (Homo sapiens) (O94907 whole entry, looked up): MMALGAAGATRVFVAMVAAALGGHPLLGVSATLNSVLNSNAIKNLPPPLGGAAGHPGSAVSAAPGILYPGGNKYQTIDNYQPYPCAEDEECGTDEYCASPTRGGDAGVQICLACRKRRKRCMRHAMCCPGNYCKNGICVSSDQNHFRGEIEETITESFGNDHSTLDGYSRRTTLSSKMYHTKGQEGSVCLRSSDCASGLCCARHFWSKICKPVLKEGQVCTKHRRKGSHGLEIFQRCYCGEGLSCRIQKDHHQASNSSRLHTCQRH

Structure (SMILES)	composite z-score [1]	z-score [2]	z-score [3]	z-score [4]	composite z-score [5]	z-score [6]	composite z-score [7]	composite z-score [8]	composite z-score [9]	composite z-score [10]	composite z-score [11]	composite z-score [12]	composite z-score [13]	z-score [14]	composite z-score [15]	composite z-score [16]	composite z-score [17]	composite z-score [18]	composite z-score [19]	composite z-score [20]
COCCCNC(=O)[C@@]1(c2ccc([N+](=O)[O-])cc2)CC(=O)N(C2CCCCC2)[C@@H]1c1ccc(CO)cc1	0.139	-0.707 (inactive)	-0.591 (inactive)	-0.432 (inactive)	2.04	0.77 (inactive)	-0.509	-0.836	-0.193	-0.421	-0.463	-0.86	-0.67	-0.748 (inactive)	0.316	0.296	-0.0545	-0.186	-0.296	-0.395
COCCOC(=O)N1C(=O)[C@@]2(c3cc(C#CC4=CCCCC4)ccc31)[C@H](c1ccc(O)cc1)N1[C@H](c3ccccc3)[C@H](c3ccccc3)OC(=O)[C@H]1[C@@H]2C(=O)N1CCCCCCC1	1.57	0.2 (inactive)	-1.06 (inactive)	0.776 (inactive)	2.11	2.01 (inactive)	0.367	1.42	1.13	0.0143	0.84	0.854	0.842	-0.476 (inactive)	0.603	1.3	0.405	1.24	0.948	1.6
C[C@H]1COC(=O)[C@@H]2CCCN2C(=O)[C@@H](C)COC(=O)[C@@H]2CCCN2C1=O	-0.8	-0.173 (inactive)	-0.649 (inactive)	-1.65 (inactive)	-0.863	0.493 (inactive)	-0.175	0.381	-0.493	-0.071	-0.0175	-0.37	-0.675	-0.0582 (inactive)	0.419	-0.295	0.514	-0.0914	0.563	-0.0885
CCC1=C2CN(Cc3ccccc3Br)[C@@H]([C@@H](O)Cc3ccccc3)C2C=CCC1 (stereo not given in full)	1.24	-0.828 (inactive)	-5.56 (inactive)	-1.13 (inactive)	2.11	0.777 (inactive)	-0.125	0.515	1.05	-0.0981	0.124	-0.0181	-0.311	-2.14 (inactive)	0.597	0.6	0.164	0.961	0.513	0.677
CO[C@H]1COC(=O)CC=C[C@H](C)COC(=O)[C@@H](OCc2ccccc2)C=C[C@@H]1C	1.52	0.0706 (inactive)	-1.39 (inactive)	-0.993 (inactive)	0.059	0.0129 (inactive)	-0.368	2.03	-0.532	-0.322	0.558	-1.12	-1.62	-1.71 (inactive)	0.429	1.28	0.711	1.2	2.07	0.924
COC(=O)C1=CC(c2ccc(CO)cc2)=CC(c2cccs2)N(Cc2cccc(OC(F)(F)F)c2)C=C1C(=O)OC (stereo not given)	1.27	-0.107 (inactive)	-1.75 (inactive)	0.434 (inactive)	3.31	0.241 (inactive)	0.006	-0.0249	1.13	-0.0187	1.49	-0.0873	0.428	0.939 (inactive)	0.945	1.26	-0.41	0.568	-0.0789	1.09
C=CCN1C(=O)[C@@]2(O[C@@H](CCn3cc([C@H](O)c4ccccc4)nn3)[C@H]([Si](C)(C)c3ccc(OC)cc3)[C@H]2C)c2cc(N3CCOC3=O)ccc21	1.15	-1.26 (inactive)	-1.88 (inactive)	-0.723 (inactive)	1.8	2.19 (inactive)	-0.0463	-0.0328	0.131	-0.121	-0.412	0.16	0.338	-2.62 (inactive)	0.0752	0.472	0.135	-0.0856	0.216	0.392
CC(C)CN1C(=O)[C@@]2(Cc3ccccc31)c1ccccc1C(=O)N(C1CCCCC1)[C@H]2c1ccc(CO)cc1	0.499	-1.6 (inactive)	-1.32 (inactive)	-2.34 (inactive)	2.01	1.56 (inactive)	-0.121	-0.901	-1.35	-0.179	-0.23	0.262	1.02	-1.41 (inactive)	-0.706	-1.24	-0.894	-1.34	-1.66	0.977
CN(C)CCCC[C@@H]1NC(=O)[C@@H]2C[C@H](C(=O)O)[C@H](c3ccc(O)cc3)N2C1=O	1.41	-0.937 (inactive)	-1.04 (inactive)	-0.587 (inactive)	0.728	2.71 (inactive)	-0.153	1.01	0.385	-0.0605	0.902	-0.005	-0.222	-2.22 (inactive)	0.857	1.21	0.737	0.928	1.68	0.293
CC(=O)NCCCC[C@@H]1NC(=O)[C@@H]2C[C@H](C(=O)NCCCCCCN(C)C)[C@H](c3ccc(O)cc3)N2C1=O	1.54	0.146 (inactive)	-0.542 (inactive)	0.905 (inactive)	2.4	1.02 (inactive)	0.691	1.61	1.08	0.177	1.02	0.363	0.117	-1.45 (inactive)	1.25	1.36	1.31	1.5	1.86	0.11
